For some assays here: Potency and affinity values are given separately.

In ChEMBL document CHEMBL3988442, “University of Dundee, Small-Polar-MMV Screening Library” (2021) one finds Percent Effect data, which are given here for 11 compounds.

Holding throughout (set-up): scale not given: direction of the effect not stated beside the values
Assay [1] deals with Protein translocase subunit SecA (Escherichia coli (strain K12)) (UniProt P10408). The assay is described as follows: Assay to Identify E. coli SecA ATPase Inhibitors. The class given is functional. Conditions: 30 µM.
For assay [2], the target named is T1, Ubiquitin-activating enzyme e1, putative (Leishmania donovani (strain BPK282A1)) (UniProt E9BSI1).
T1 sequence (whole entry): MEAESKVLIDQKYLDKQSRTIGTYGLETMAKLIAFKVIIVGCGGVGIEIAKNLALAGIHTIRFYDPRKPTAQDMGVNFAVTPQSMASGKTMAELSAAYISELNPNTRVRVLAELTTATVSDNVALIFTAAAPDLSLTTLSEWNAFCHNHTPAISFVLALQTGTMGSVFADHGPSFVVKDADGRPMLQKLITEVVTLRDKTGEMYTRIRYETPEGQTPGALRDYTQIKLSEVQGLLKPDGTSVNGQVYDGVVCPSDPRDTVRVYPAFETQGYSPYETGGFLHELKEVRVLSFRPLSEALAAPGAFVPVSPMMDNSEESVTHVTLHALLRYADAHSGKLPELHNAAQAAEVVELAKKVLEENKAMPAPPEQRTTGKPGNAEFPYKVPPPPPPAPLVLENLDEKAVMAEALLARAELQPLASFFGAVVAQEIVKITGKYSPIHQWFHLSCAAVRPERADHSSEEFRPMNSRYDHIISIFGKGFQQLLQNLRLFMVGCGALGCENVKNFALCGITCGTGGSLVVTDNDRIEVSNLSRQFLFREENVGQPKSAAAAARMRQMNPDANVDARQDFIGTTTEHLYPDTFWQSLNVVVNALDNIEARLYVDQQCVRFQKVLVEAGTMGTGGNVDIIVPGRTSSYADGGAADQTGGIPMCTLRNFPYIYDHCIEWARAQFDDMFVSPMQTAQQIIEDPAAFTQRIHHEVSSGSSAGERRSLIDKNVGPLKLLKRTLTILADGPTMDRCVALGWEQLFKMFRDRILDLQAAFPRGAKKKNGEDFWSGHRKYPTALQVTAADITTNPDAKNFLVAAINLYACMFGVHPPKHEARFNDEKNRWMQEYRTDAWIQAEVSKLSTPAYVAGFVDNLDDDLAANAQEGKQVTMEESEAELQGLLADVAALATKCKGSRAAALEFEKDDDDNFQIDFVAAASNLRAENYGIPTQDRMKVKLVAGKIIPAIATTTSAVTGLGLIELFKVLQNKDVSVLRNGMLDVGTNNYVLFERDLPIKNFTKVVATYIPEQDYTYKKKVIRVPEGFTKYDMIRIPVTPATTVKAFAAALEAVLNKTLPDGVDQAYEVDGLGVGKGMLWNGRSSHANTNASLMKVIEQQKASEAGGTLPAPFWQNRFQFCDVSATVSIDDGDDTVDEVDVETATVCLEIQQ
The assay is described as follows: Leishmania donovani Ubiquitin Activating Enzyme (LdE1). The class given is functional. Conditions: 30 µM.

Assay [3] addresses Sialic acid-binding Ig-like lectin 9 (Homo sapiens) (UniProt Q9Y336). The experiment in a line: Hs-Siglec9 ALPHAscreen SOP 20170721. Conditions: 10 µM.
Another assay relates to Trypanosoma cruzi. The experiment in a line: Trypanosoma cruzi phosphomannomutase and mannose-1-phosphate guanylyltransferase assay. The class given is functional. Conditions: 10 µM.
The target of assay [4] is T2, Arginase-2, mitochondrial (Homo sapiens) (UniProt P78540).
T2 sequence (whole entry): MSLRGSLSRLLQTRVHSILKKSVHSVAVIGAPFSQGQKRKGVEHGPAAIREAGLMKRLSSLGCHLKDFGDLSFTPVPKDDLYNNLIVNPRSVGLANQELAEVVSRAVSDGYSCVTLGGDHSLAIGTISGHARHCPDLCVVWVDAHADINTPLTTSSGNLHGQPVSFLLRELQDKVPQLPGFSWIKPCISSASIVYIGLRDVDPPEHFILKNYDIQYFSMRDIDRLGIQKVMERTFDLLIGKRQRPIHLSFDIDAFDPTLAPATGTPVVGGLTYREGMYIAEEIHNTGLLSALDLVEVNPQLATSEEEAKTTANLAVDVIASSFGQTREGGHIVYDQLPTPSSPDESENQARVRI
The assay is described as follows: in vitro enzyme assay to detect the production of urea directly proportional to the activity of Arginase II. Further: in the data most compounds retested in dose-response had high values. The class given is functional. The conditions noted are these: 33.3 µM.

Assay [5] has as its target T3, Proteasome subunit beta (Trypanosoma cruzi) (UniProt O96673).
T3 sequence (whole entry): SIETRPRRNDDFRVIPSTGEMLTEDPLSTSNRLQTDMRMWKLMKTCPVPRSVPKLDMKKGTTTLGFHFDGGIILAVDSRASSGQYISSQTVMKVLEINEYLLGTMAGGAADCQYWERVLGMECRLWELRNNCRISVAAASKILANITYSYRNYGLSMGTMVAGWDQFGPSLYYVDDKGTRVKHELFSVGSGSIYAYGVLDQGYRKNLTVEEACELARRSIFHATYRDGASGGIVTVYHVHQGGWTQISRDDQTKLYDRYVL
The experiment in a line: Trypanosoma cruzi proteasome chymotrypsin-like activity (TcProtChymo) assay. Further: in the data most compounds retested in dose-response had high values. The class given is functional. Conditions: 9.37 µM.

For the next assay, the species on record is Homo sapiens. The experiment in a line: To identify inhibition of the IFN signalling (Jak-Stat) pathway via expression of an eGFP reporter gene under the control of an IFN-stimulated response element (ISRE) containing MxA promoter. The class given is functional. The conditions noted are these: 30 µM. (In general: In a reporter assay the amount or activity of a reporter protein is the signal.)

In assay [6] the target is T4, Tyrosyl-tRNA synthetase, putative (Trypanosoma cruzi (strain CL Brener)) (UniProt Q4DSP6).
T4 sequence (whole entry): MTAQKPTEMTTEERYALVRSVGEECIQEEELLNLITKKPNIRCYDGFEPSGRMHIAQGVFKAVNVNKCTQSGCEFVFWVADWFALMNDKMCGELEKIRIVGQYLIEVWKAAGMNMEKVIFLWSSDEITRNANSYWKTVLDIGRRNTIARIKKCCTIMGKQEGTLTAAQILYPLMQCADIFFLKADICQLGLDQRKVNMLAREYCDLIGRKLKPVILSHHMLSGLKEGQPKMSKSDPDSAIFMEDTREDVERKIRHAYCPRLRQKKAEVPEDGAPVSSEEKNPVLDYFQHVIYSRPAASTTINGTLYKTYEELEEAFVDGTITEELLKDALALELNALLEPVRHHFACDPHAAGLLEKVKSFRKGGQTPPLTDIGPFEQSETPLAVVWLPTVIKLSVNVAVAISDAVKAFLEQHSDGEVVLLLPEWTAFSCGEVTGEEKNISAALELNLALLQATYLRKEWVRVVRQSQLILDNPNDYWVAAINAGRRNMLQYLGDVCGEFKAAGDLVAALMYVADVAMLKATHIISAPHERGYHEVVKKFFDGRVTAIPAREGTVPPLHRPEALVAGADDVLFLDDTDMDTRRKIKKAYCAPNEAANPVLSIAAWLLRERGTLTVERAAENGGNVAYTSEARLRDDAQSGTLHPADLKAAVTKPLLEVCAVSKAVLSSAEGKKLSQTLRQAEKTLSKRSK
The assay is described as follows: Trypanosoma cruzi tyrosyl tRNA synthetase (TcYRS) _High Tyrosine SOP. Further: in the data most compounds retested in dose-response had high values. The class given is functional. Conditions: 30 µM.

Assay [7] addresses T4, Tyrosyl-tRNA synthetase, putative (Trypanosoma cruzi (strain CL Brener)). The assay is described as follows: Trypanosoma cruzi tyrosyl tRNA synthetase (TcYRS) SOP. The class given is functional. The conditions noted are these: 30 µM.
The target in assay [8] is Chromo domain-containing protein 1 (Saccharomyces cerevisiae (strain ATCC 204508 / S288c) (Baker's yeast)) (UniProt P32657). The experiment in a line: ScCHD-1 Enzyme Inhibition Assay. Further: in the data most compounds retested in dose-response had high values. The class given is functional. Conditions: 30 µM.
Chain of Chromo domain-containing protein 1 (Saccharomyces cerevisiae (strain ATCC 204508 / S288c) (Baker's yeast)) (P32657 whole entry, the tested form may be a part): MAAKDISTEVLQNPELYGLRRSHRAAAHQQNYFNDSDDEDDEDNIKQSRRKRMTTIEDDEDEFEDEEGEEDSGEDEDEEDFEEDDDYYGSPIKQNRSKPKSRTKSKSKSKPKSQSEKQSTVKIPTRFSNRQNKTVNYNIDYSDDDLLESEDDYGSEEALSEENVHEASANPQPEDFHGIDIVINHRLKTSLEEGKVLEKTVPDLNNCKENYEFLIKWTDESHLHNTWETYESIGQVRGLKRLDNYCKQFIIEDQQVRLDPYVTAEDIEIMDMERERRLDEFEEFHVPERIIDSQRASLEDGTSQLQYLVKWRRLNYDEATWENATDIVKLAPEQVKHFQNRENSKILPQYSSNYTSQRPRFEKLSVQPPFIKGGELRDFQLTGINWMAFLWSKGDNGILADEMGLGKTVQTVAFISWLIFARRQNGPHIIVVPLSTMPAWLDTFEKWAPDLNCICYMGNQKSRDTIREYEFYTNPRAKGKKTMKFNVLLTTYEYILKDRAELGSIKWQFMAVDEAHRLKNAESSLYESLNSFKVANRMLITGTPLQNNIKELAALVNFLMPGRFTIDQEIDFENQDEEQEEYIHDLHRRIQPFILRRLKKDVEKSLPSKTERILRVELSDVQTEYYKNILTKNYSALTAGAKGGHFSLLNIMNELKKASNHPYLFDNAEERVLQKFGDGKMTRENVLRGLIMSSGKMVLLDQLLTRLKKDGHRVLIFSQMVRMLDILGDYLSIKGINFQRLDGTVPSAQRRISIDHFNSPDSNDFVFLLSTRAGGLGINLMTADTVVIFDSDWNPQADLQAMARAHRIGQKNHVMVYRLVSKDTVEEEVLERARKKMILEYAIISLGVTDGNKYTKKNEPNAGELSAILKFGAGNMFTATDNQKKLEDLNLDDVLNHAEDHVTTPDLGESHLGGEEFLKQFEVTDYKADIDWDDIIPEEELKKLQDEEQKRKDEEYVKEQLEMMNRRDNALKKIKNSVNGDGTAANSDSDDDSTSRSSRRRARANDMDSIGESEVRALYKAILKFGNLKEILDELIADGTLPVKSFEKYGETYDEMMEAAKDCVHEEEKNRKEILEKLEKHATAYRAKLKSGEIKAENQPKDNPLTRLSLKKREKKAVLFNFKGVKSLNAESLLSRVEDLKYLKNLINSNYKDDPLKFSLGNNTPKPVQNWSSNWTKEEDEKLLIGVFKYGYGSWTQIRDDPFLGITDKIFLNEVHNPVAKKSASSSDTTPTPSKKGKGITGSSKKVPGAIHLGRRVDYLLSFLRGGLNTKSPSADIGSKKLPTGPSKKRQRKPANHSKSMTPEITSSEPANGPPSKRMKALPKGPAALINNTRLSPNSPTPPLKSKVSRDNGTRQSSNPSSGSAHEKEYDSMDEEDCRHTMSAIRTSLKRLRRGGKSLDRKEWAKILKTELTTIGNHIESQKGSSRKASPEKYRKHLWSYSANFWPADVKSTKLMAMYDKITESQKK

Chain of Protein translocase subunit SecA (Escherichia coli (strain K12)) (P10408 whole entry): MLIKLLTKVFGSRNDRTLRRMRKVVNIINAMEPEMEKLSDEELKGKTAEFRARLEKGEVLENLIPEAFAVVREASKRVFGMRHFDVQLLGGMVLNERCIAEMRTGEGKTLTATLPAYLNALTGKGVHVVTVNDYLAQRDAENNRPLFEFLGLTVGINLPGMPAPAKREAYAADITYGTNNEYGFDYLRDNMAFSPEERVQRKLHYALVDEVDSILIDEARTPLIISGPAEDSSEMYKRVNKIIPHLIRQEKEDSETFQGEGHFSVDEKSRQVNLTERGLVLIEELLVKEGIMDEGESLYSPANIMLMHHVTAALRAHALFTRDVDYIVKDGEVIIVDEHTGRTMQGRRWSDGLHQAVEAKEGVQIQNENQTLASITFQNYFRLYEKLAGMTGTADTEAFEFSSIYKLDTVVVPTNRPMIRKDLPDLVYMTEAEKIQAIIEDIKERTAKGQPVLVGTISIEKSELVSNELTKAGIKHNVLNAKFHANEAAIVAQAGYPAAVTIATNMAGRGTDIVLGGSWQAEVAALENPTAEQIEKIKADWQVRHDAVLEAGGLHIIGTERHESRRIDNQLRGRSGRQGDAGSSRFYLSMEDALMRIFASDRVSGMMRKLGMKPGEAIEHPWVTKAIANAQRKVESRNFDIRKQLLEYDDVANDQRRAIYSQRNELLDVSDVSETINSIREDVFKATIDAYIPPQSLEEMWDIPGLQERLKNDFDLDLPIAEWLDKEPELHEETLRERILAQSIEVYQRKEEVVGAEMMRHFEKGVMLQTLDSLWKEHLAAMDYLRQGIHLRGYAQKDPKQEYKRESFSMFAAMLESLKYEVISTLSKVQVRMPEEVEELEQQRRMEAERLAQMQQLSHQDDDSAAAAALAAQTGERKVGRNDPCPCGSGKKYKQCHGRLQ
Chain of Sialic acid-binding Ig-like lectin 9 (Homo sapiens) (Q9Y336 whole entry): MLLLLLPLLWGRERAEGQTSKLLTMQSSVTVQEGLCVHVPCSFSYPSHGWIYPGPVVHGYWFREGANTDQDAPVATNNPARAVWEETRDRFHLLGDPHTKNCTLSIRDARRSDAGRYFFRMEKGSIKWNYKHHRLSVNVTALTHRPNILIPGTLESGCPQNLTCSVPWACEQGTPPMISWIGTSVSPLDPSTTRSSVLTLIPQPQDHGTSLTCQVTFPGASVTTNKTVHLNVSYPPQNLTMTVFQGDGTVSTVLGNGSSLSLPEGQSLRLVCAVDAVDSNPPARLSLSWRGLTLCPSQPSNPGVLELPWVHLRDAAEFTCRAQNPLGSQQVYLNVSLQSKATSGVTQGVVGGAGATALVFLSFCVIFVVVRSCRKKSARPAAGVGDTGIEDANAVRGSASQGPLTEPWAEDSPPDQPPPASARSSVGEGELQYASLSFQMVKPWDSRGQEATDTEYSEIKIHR

For the compound `COCC(=O)N1CCC2(CCN(Cc3ccccn3)CC2)CC1`, the Percent Effect in [1] was -4.25%; in [2], 6.49%; in assay [3] it was 6.7%; in the assay on Trypanosoma cruzi, 4.77%; in assay [4], 11.7%; in assay [5], 12.3%. In addition, the Percent Effect in the assay listed under Homo sapiens is -3.67%; in assay [6], 1.58%; in assay [7], 5.13%; in [8], 15%.
As to `Cc1ccc(C(=O)N2CCC3(CC2)CCN(CCN(C)C)C3=O)cn1`, the Percent Effect was -3.6% in [1]; 6.49% in [2]; -4.15% in assay [3]; -1.31% in the assay with Trypanosoma cruzi; -0.457% in assay [4]; 6.44% in assay [5]. Moreover, the Percent Effect was 11.3% in the assay listed under Homo sapiens, 7.73% in assay [6], 7.5% in assay [7] and -6.63% in assay [8].
For the compound `CCCn1nc2c(cc1=O)CN(CC(=O)Nc1nnc(C)s1)CC2`, the Percent Effect in [1] is -7.9%; in assay [2], 13%; in assay [3] it was 10.3%; in the assay on Trypanosoma cruzi it was -3.92%; in [4], 3.07%; in assay [5], 11.8%. The Percent Effect in the assay listed under Homo sapiens was 1.49%; in assay [6] it was 2.94%; in [7], 9.41%; in [8], -8.62%.
`O=C(NCCC1=CCCCC1)C1CCN(c2ccc3nncn3n2)CC1`: the Percent Effect in assay [1] is -2.89%; in [2], 10.8%; in assay [3], -2.17%; in the assay with Trypanosoma cruzi, -0.485%; in assay [4], -2.45%; in [5], 11.1%. In addition, the Percent Effect in the assay filed under Homo sapiens stood at 28.5%; in assay [6] it was 4.79%; in assay [7], 14.6%; in [8], 2.87%.
In the case of `Cc1ccccc1S(=O)(=O)N1CCCCC1c1ccn[nH]1` (stereo not given), the Percent Effect in assay [1] is 1.53%; in assay [2], 9.33%; in assay [3] it was -8.62%; in the assay with Trypanosoma cruzi it was -7.5%; in [4] it was 0.443%; in [5], 13.3%. The Percent Effect is 19.3% in the assay listed under Homo sapiens, 0% in [6], 7.5% in assay [7] and -21.7% in [8].
Regarding `Cc1ccccc1N1CC2(CCN(S(=O)(=O)c3cccs3)C2)CC1=O` (stereo not given), the Percent Effect is -1.18% in assay [1]; 24.7% in assay [2]; -0.756% in assay [3]; 0% in the assay on Trypanosoma cruzi; -15.5% in [4]; 8.67% in assay [5]. Moreover, the Percent Effect was 10.2% in the assay listed under Homo sapiens, 5.8% in assay [6], 2.5% in [7] and -9.98% in assay [8].
In the case of `Cc1cccn2cc(CC(=O)N3CCCC(n4cncn4)C3)nc12` (stereo not given), the Percent Effect in [1] was -0.27%; in assay [2], 17.9%; in assay [3], -8.4%; with Trypanosoma cruzi, 6.1%; in assay [4], 5.74%; in assay [5] it was 15.6%. Besides, the Percent Effect in the assay listed under Homo sapiens was 17.2%; in assay [6], 3.35%; in [7], 22.9%; in [8] it was -6%.
For `O=C1C(NCc2nnc3n2CCCC3)CCN1CC(F)(F)F` (stereo not given), the Percent Effect in [1] is -2.08%; in [2], 2.56%; in assay [3], -21.5%; with Trypanosoma cruzi, 8.73%; in assay [4] it was -2.05%; in assay [5], 1.79%. For the same compound, the Percent Effect was 4.98% in the assay listed under Homo sapiens, 1.44% in assay [6], 8.43% in assay [7] and -0.359% in [8].
In the case of `CC(C)NC(=O)CC1COC2(CCN(Cc3ccccc3)CC2)C1` (stereo not given), the Percent Effect in [1] is -1.47%; in assay [2], 16.9%; in assay [3] it was -1.95%; in the assay on Trypanosoma cruzi, -2.25%; in assay [4] it was 2.28%; in assay [5], 16.2%. Besides, the Percent Effect in the assay listed under Homo sapiens is -3.75%; in [6], 7.73%; in assay [7], 10%; in assay [8], -5.41%.
As for `O=c1c(-c2ccnc(NC3CCOCC3)n2)cnc2sc(Cl)cn12`, the Percent Effect is 5.59% in assay [1]; 16% in assay [2]; -4.95% in assay [3]; -8.63% with Trypanosoma cruzi; -2.66% in [4]; 17.7% in assay [5]. Moreover, the Percent Effect in the assay filed under Homo sapiens was 12%; in assay [6], 1.58%; in [7], 0%; in [8], -10.8%.
`CC(=O)NC1CCCN(C(=O)NCc2cccnc2N(C)C)C1` (stereo not given): the Percent Effect was -1.76% in [1]; 16% in assay [2]; 3.66% in [3]; 0.402% in the assay with Trypanosoma cruzi; 6.65% in assay [4]; 11.4% in [5]. The Percent Effect was 11.5% in the assay filed under Homo sapiens, 8.95% in assay [6], 15.4% in assay [7] and -11.3% in assay [8].
